# Whole data set: some 33,000 sequences, median “E-score (dimensionless, -0.5 to 0.5)” near -0.058, cut for the highest 2% near 0.35. The full list was thinned out, with the highest values kept by preference.
# System: MvaT
# Test: PBM 8-mer E-score (mean of HK and ME arrays) (E-score (dimensionless, -0.5 to 0.5)); higher = stronger relative binding preference
# Description: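 Protein binding microarray: GST-tagged full-length MvaT (P. aeruginosa PAO1) bound to two universal double-stranded 60-mer arrays (ME and HK), each with a constant 25-mer primer and a variable 35-mer region covering all 8-mers. The 8-mer E-score (rank-based, range -0.5 to 0.5, >0.45 = specific binding) is the mean of the two arrays.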
row,Sequence,PBM 8-mer E-score
1,ATGCATGA,-0.142
2,CTCACCAC,-0.026
3,ATGCATAG,-0.0132
4,ACGGAAGG,-0.218
5,ATATTACC,0.293
6,GCTGTAAC,0.00489
7,CCGTGCCC,-0.184
8,AAAGCTGG,-0.0254
9,GGACTCCC,-0.283
10,CACTTGCA,-0.05
11,AGTGCCGA,-0.0895
12,AGGCCGAG,-0.0711
13,AATAATGT,0.408
14,AAGCCGGA,-0.238
15,GTATTTCA,0.223
16,CATTTAAG,0.287
17,CTGTCCAC,-0.113
18,GAGTTCAA,0.174
19,AAAGCTCC,-0.295
20,AAAAGTAA,0.28
21,AAAAAAAT,0.227
22,AAGTTTGA,0.289
23,ACTTTTAC,0.211
24,ATTTTATG,0.234
25,ATCATATG,0.241

row,Sequence,PBM 8-mer E-score
1,ACAATACG,0.0961
2,TAAATACA,0.35
3,CCTATAAG,0.0158
4,CCGCGGCG,-0.0831
5,AAATATCT,0.277
6,TCATGACA,-0.0413
7,AACAATAC,0.254
8,ATATACTC,0.364
9,AGTGGTAG,0.00056
10,CCATTATA,0.302
11,ATGATAAT,0.292
12,ATTCATTA,0.219
13,AATTAACC,0.262
14,ATGATATC,0.131
15,CGAGTATA,0.195
16,GATTGTTA,0.204
17,TATAAGAA,0.369
18,ATGAATAG,0.131
19,GTATATGA,0.245
20,ATATTATG,0.411
21,ATAAATAA,0.442
22,TATATGCA,0.412
23,GTAGTGTA,0.0767
24,ACATAATA,0.401
25,ATATGTTG,0.359

row,Sequence,PBM 8-mer E-score
1,AAAACCGC,0.058
2,AATTCTAG,0.157
3,AGTGTCTC,-0.00692
4,ACGCAGTG,-0.257
5,GAATAACA,0.2
6,ACTAACTC,0.118
7,TAATACCA,0.336
8,GGGTATTA,0.288
9,GTACATAA,0.297
10,TAAACTTA,0.352
11,CAAACTAC,0.248
12,AAGTTTCA,0.303
13,TAGTCACA,0.0578
14,ATTGTTAG,0.235
15,CTTCATTA,0.338
16,AGATATAC,0.155
17,GTCAATTA,0.164
18,ACTATAAG,0.273
19,AAAATTAG,0.162
20,CTCATTTA,0.172
21,CGTTATAA,0.39
22,ACTATTAG,0.26
23,TCCTCAGA,-0.142
24,AAATAATA,0.428
25,GTCGAGAA,-0.0478

row,Sequence,PBM 8-mer E-score
1,AATATGTA,0.365
2,ACTATAGA,0.127
3,ACAGGGGT,-0.121
4,AAGAATAC,0.118
5,ACTTTTAT,0.363
6,AATACTAT,0.297
7,AAATATAG,0.332
8,ATAAATTC,0.309
9,CTGGAACA,0.00992
10,CAACCATA,0.0988
11,AAATATGC,0.305
12,AAATTAAA,0.399
13,ACAGATAA,0.287
14,ACAGGCAC,-0.193
15,ATCTTATA,0.238
16,ATAATATC,0.437
17,TACGACAA,0.131
18,GTGTAATA,0.342
19,CTATTAAG,0.17
20,GCCGCTGA,-0.231
21,ACACAAAT,0.237
22,GTTGGGGA,-0.0857
23,CAATTAAG,0.24
24,CAATATGA,0.244
25,GAAGTTTA,0.304

row,Sequence,PBM 8-mer E-score
1,ACAATAAA,0.356
2,GTAGTTTA,0.297
3,CTAATTTA,0.389
4,ACATATGC,0.129
5,AGGACTCG,-0.265
6,ACTAATAA,0.399
7,ATAAGTAC,0.305
8,AACTTCAG,0.158
9,AGAGGTCA,-0.266
10,ATAACTAA,0.32
11,ATACTCGG,0.0138
12,AATTAAGC,0.328
13,ATTTATCC,0.286
14,ACTTACAA,0.307
15,TATACATA,0.389
16,TAAAGTTA,0.315
17,CGAATTAA,0.308
18,AAGGCAAC,0.0918
19,AATTAAAG,0.355
20,AAGTATAG,0.167
21,CAATACAA,0.199
22,AACAACTT,0.358
23,ATAATGCA,0.36
24,TAACATTA,0.374
25,ATAAAAAC,0.274

row,Sequence,PBM 8-mer E-score
1,CCCTCACA,-0.151
2,AGTTTATA,0.424
3,CTTTTTAA,0.213
4,AACTTTAA,0.385
5,TATTAAGA,0.366
6,ACATAACT,0.268
7,ACGATATA,0.328
8,CTATATAC,0.377
9,GTGATAAA,0.211
10,ACAATTTA,0.353
11,GCCAGAAC,-0.0482
12,ATATTACG,0.299
13,GGTATTTA,0.27
14,AAAAAATG,0.0805
15,ATATGTCG,0.22
16,CCAAATTA,0.228
17,GTATTAAA,0.313
18,ATTAACAA,0.381
19,CAATATGC,0.0377
20,AGGGGGAG,-0.246
21,AGGAATGG,-0.0828
22,GTAATTTA,0.388
23,CAGGCCGG,-0.188
24,ATATTAGA,0.407
25,TCTATACA,0.136

row,Sequence,PBM 8-mer E-score
1,AACATGTC,-0.0784
2,GATAAACA,0.278
3,AGGATAAT,0.353
4,ATAAAGTG,0.228
5,CGAAATAA,0.374
6,AACTAGTA,0.303
7,GACATTAA,0.222
8,TTAATGAA,0.393
9,AGAGTTCG,0.00443
10,GCTCTCGA,-0.0844
11,GGCTCACC,-0.247
12,GGTATAGA,0.08
13,ATCGAATC,-0.0636
14,AAATCAGC,0.0494
15,ACTATTTG,0.258
16,ATATTAGG,0.309
17,CCTTAATA,0.298
18,TCATATAA,0.379
19,CGGTAAAC,0.0615
20,GTTTAATA,0.407
21,AATACACA,0.151
22,CTTATTAC,0.367
23,CACTTATA,0.326
24,ACAATTTG,0.187
25,TAATTTGA,0.201

row,Sequence,PBM 8-mer E-score
1,GAATTTCA,0.108
2,CTATATTA,0.454
3,CTGTATTA,0.36
4,ATATACAC,0.336
5,GAACATTA,0.276
6,AATTAATG,0.359
7,ACAATACT,0.223
8,CCAGATGG,-0.281
9,TAGGAAGA,0.048
10,ATAAACTG,0.175
11,ATTTACTG,0.247
12,CGTATAAC,0.113
13,AAACAATT,0.346
14,GCAAGTTA,0.34
15,ATTCAAAC,0.174
16,ATTACTTC,0.348
17,GTAGGGCA,-0.179
18,CTATTATA,0.44
19,ATACACAA,0.154
20,ACGGCAAC,-0.107
21,CATATTCG,0.173
22,ATAGTATA,0.38
23,ATACGGCG,-0.11
24,GAATATCA,0.209
25,CTTATTAA,0.362

row,Sequence,PBM 8-mer E-score
1,CAAATATC,0.233
2,GGATATAC,0.208
3,TGTATAAA,0.258
4,ACATAAAG,0.101
5,GAGACATC,-0.0544
6,AGTTATAC,0.393
7,AGAGCGCG,-0.146
8,AGTAAATG,0.175
9,CCTGAATA,0.0626
10,AAAAGTTC,0.277
11,GCCGATGA,-0.199
12,ACTTCTCC,0.2
13,CCTGCTCC,-0.302
14,CTATATAG,0.388
15,GCCACACC,-0.0459
16,CCTGATGC,-0.163
17,CCTTTTGA,-0.074
18,AATAATTG,0.372
19,ACCTGTCG,-0.277
20,ATAACTGC,0.286
21,GATATTAA,0.438
22,CCTAAATA,0.226
23,GTCATATA,0.282
24,ACTTTTAG,0.112
25,CCGCGCCC,-0.155

row,Sequence,PBM 8-mer E-score
1,TCATGTAA,0.119
2,GTTTAAAC,0.406
3,GCTTAACA,0.0832
4,AGATATTG,0.191
5,ACGGCAGA,-0.166
6,AAATAATG,0.387
7,CTTTTATA,0.31
8,AGTGTGAA,0.204
9,ACAGTTAA,0.299
10,GTTAAAGA,0.11
11,CACTTCGC,-0.174
12,AAATGTAC,0.14
13,GATTAATA,0.446
14,AGATAAAG,0.0927
15,GTATAGTA,0.233
16,AGTATACT,0.422
17,AATTAACA,0.333
18,GAAATACA,0.0961
19,GGTAATAA,0.335
20,CACTATTA,0.357
21,CTCTATAA,0.081
22,AGTCATTA,0.14
23,AATATCTG,0.207
24,AGTTTTAA,0.259
25,CATAAGGG,-0.214

row,Sequence,PBM 8-mer E-score
1,ATACTAAG,0.272
2,AAGTTTAA,0.357
3,CTGTTTCA,-0.122
4,AATAAATT,0.436
5,ATTTTACA,0.371
6,TACGATCA,0.0229
7,AGTGATCG,-0.118
8,GAATAGAA,0.105
9,ACAGTGCA,-0.0545
10,AGATTAAC,0.173
11,GGATTATA,0.32
12,GCCTAATA,0.133
13,ACTATACT,0.228
14,AATTGCTG,0.0923
15,CCTTACCG,-0.129
16,ATATGCCA,0.181
17,ATAAGTAT,0.356
18,AACAAATG,0.172
19,GATTTGAA,0.2
20,ATTAATTC,0.415
21,CAATAACA,0.283
22,GGCGTGGA,-0.173
23,GGTTAATA,0.276
24,AGTTATAA,0.43
25,AAGTACTC,0.137

row,Sequence,PBM 8-mer E-score
1,GATATCAA,0.25
2,TAACAATA,0.394
3,ATGTTTAG,0.212
4,ATAAATTA,0.42
5,ACATATAT,0.47
6,TAGGGCAA,-0.0392
7,GCTTATAA,0.418
8,CTATGTAC,0.112
9,ACGTATTG,0.183
10,GATTTAAA,0.395
11,CATAATTC,0.223
12,GTTTTAAA,0.282
13,CACTTATC,0.14
14,TATAAAGA,0.327
15,ATAAATGC,0.279
16,AATCTGCT,-0.0198
17,AACATAAA,0.286
18,ATAAATGA,0.316
19,AGATCTCG,-0.173
20,CAGATATA,0.237
21,TGTATTAA,0.39
22,CAGCTCGG,-0.199
23,CTTATATC,0.184
24,GCCTGACA,-0.188
25,AGTTAATG,0.271

row,Sequence,PBM 8-mer E-score
1,ACGTATGA,-0.1
2,AGGCTTAC,-0.247
3,TGCTCACA,-0.0823
4,CCTGGCAG,-0.209
5,AAGTTTAT,0.358
6,GAGGACTC,-0.279
7,CGGAGTAC,-0.128
8,ACCTACGA,-0.0935
9,CATATTTC,0.26
10,CCATGTAA,0.171
11,ATCTGCAT,0.0581
12,TCATATGA,0.204
13,CAATTATA,0.414
14,CTTGAACA,-0.0207
15,CAATCAGC,-0.0173
16,ATGTCAAC,0.0323
17,CAATTTGG,0.0733
18,GAAGCAAC,-0.0872
19,ATCATATA,0.338
20,AAATAATT,0.438
21,CTATTTCA,0.00869
22,AAAGACGT,0.0386
23,AGTATTTC,0.207
24,GCATTAAC,0.114
25,CACATTAG,0.162

row,Sequence,PBM 8-mer E-score
1,ACTTATAA,0.419
2,CATAATTA,0.421
3,GTTTATAA,0.383
4,ACATTATA,0.396
5,CTATATGA,0.124
6,AAATCCCC,-0.192
7,CACACCTA,0.0249
8,CAACACTA,0.11
9,ACCATTAT,0.332
10,ATAAAAAG,0.348
11,AACTTATC,0.351
12,TACTAATA,0.357
13,CTTCAACA,0.0315
14,AAGAGCTT,-0.115
15,ATAACATC,0.302
16,CATAATGA,0.233
17,AGGGGGTG,-0.316
18,ATAAGTAG,0.341
19,TCACCTCA,-0.163
20,AGATTATA,0.39
21,ACTCAGAT,0.101
22,CAGCACAA,-0.0547

# — the supplement of paper PMC4466236
